Among all 2,100 compounds or so, about 1,100 (52%) were called active. About 27% were inconclusive and are not listed. The set was probably picked from earlier hits. Some of the results follow. Values without a mark were called inactive. The call rests on the fitted dose curve; in most records, active means well fitted inhibition curve with a large enough effect; inconclusive means small, poorly fitted or top-dose-only effect; inactive means no such curve, though single readings can be large or run the other way.
Potency means the concentration at half of the fitted maximal effect.

Sequence of DNA dC->dU-editing enzyme APOBEC-3G (Homo sapiens) (Q9HC16 whole entry, looked up): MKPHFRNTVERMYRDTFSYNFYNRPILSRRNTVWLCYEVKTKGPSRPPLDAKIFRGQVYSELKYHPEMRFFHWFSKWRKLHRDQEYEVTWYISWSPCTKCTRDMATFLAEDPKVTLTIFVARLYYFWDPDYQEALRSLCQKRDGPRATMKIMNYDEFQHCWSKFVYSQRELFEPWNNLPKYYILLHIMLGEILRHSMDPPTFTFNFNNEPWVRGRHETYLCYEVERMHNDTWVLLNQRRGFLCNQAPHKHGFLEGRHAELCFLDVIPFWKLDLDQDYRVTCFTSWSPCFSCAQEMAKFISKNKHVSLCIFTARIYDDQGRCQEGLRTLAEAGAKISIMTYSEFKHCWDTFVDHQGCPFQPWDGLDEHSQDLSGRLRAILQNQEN

This experiment has as its target DNA dC->dU-editing enzyme APOBEC-3G (Homo sapiens) (UniProt Q9HC16). Nature of the experiment: qHTS for inhibitors of Vif-A3G interactions: Cherry picks counterscreen.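 Further: hits raise yellow fluorescence by blocking Vif-driven A3G-eYFP degradation; nearly all actives have a fitted effect of over 70% in size.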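 On max response: max response given as percent of control signal.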 To be noted: HeLa A3G-eYFP + Vif (tagged APOBEC3G with the HIV-1 protein that degrades it), eYFP fluorescence, 24 h. From the text: The recent discovery and characterization of host restriction factors, which provide a potent defense to invading retroviruses, has provided new targets for antiviral drug development. APOBEC3G (A3G) and APOBEC3F (A3F) are potent cytidine deaminases that block HIV-1 replication; HIV-1 expresses the Vif protein, which counteracts A3G and A3F by binding to them and inducing their proteasomal degradation. The Vif-A3G and Vif-A3F interactions provide two potential targets for development of small molecules which can interfere with the ability of Vif to degrade A3G or A3F. […] To identify inhibitors that can interfere with Vif mediated degradation of A3G and A3F, we have developed Hela cell lines that stably express A3G or A3F tagged with eYFP at the C-terminal end (A3G-eYFP or A3F-eYFP, respectively) and Vif. In the absence of an inhibitor, Vif induces degradation of A3G-eYFP and A3F-eYFP, and the cells are not fluorescent. In the presence of an inhibitor, it is expected that Vif will be unable to degrade A3G-eYFP and/or A3F-eYFP, resulting in an increase in yellow fluorescence. In this counterscreen assay, Vif A3G was screened against the cherry picks ordered from the MLSMR. NIH Chemical Genomics Center [NCGC] NIH Molecular Libraries Probe Centers Network [MLPCN] MLPCN Grant: MH093245 Assay Submitter (PI): Vinay Pathak, National Cancer Institute
A3G-Vif cells were harvested from T225 flask and resuspended in phenol free OPTI-MEM medium with 5% FBS. Then 5 uL of 140,000 cells/mL resuspended cells was dispensed into each well of low base Aurora COC 1,536-well plates (black walled, clear bottom) using a Multidrop Combi dispenser. After overnight culture at 37 deg C with 5% CO2, a total of 23 nL of compounds at 5 selected concentrations from the NPC or positive control (2 mM stock of MG132) in DMSO was transferred to each well of the assay plate using a pintool (Kalypsys, San Diego, CA), and the plates were further incubated at 37 deg C with 5% CO2 for 24 hours. After that, the plates were measured on Acumen Explorer (TTP Lab Tech). The fluorescence was detected by 488 nm/Ex and […].
(In qHTS, concentration-response curves come from the screen itself.)
As to `CCOC(=O)c1sc(NC(=S)NC(=O)c2ccco2)nc1C`, the max response is -15.3%.

For the molecule `Cc1cc(C)c2cc3c(N)c(C(=O)Nc4c(C)[nH]c(=O)[nH]c4=O)sc3nc2c1`, the Potency is 11.6 µM (active).

With `COc1cc(/C=C2/SC(=Nc3ccc(O)cc3)NC2=O)ccc1O`, the Potency was 14.6 µM (active).

With `Cc1ccc(C(=O)O)cc1Nc1nc2ccccc2n2nnnc12`, the max response was -28%.

Regarding `CC(C)CN(CC(C)C)S(=O)(=O)c1ccc(C(=O)Nc2sc3c(c2C(N)=O)CCN(C(C)C)C3)cc1`, the Potency is 18.4 µM (active).

On to `CN(C)c1ccc(/C=N/N(CCO)C2=NS(=O)(=O)c3ccccc32)cc1`, for which the max response is -24.9%.

Turning to `Cn1c2ccccc2c2ccc3c(c21)C(=O)C=CC3=O`, the max response is 10.2%.

As to `CCCN1CCc2c(sc(NC(=O)c3ccc(S(=O)(=O)N4CCN(C(=O)OCC)CC4)cc3)c2C(N)=O)C1`, the Potency was 23.1 µM (active).

As for `N#Cc1c(-c2ccccc2)c(-c2ccccc2)nn(CC(=O)NNC(=O)Nc2ccccc2)c1=O`, the Potency is 1.98 µM (active).

For `Cc1c(Cl)cccc1-c1ccc(/C=C(\C#N)c2nc3ccccc3[nH]2)o1`, the Potency is 10.3 µM (active).

`CCN(CC)C(=O)c1sc2nc(-c3cccs3)cc(-c3ccc(Cl)cc3)c2c1N`: the Potency was 15.8 µM (active).

For `CCn1nc(-c2ccccc2)c2nc3ccccc3nc21`, the Potency is 23.1 µM (active).

For the molecule `Cc1c(C(=O)C(=O)N2CCCc3ccccc32)c2ccccc2n1C`, the Potency is 11.2 µM (active).

Regarding `CCCNC(=O)c1ccccc1NC(=O)c1ccc2c(c1)NC(=O)C(C)S2` (stereo not drawn), the Potency was 7.04 µM (active).

In the case of `CCNc1cc(N2CCN(C3CCCCC3)CC2)c2noc3c2c1C(=O)c1ccccc1-3`, the Potency was 7.31 µM (active).

As to `CC(C)(C)c1ccc(OCC(=O)Nc2ccc3c4c(cccc24)C(=O)NC3=O)cc1`, the max response is 43.9%.

Turning to `CC1(C)CCN2CCC(C)(C)c3c(O)ccc1c32`, the Potency was 5.59 µM (active).

With `COc1cc(Cl)c(C)cc1Nc1nc2ccccc2nc1NS(=O)(=O)c1ccccc1`, the Potency is 20.6 µM (active).

As for `COc1ccc(C(=O)C[n+]2cc(Br)cc3ccccc32)cc1`, the Potency was 8.2 µM (active).

In the case of `CCCN1C(=O)S/C(=C\c2ccc(N3CCOCC3)o2)C1=O`, the Potency is 2.23 µM (active).

Take `COc1ccc(-n2c(O)c(/C=N/NS(=O)(=O)c3cccc([N+](=O)[O-])c3)c3ccccc3c2=O)cc1OC`: the Potency was 12.5 µM (active).

As to `c1ccc2c(c1)Cc1cc3ccccc3nc1-2`, the Potency was 1.64 µM (active).

As for `Nc1c(C(=O)c2ccccc2)sc2nsc(SCCN3CCOCC3)c12`, the Potency was 4.61 µM (active).

For `Cc1ccc2c(c1)C=CC(C#N)N2C(=O)c1ccccc1` (stereo not drawn), the Potency is 4.98 µM (active).

As for `COc1cc(-c2noc(C)c2C#Cc2ccc(N)cc2)cc(OC)c1OC`, the Potency was 0.444 µM (active).

Consider `COc1ccc(-c2nnc(NC(=O)c3ccc([N+](=O)[O-])o3)o2)c(OC)c1`, for which the max response is -27.9%.

For `COc1ccc(NC(=O)COC(=O)c2cc(OC)c(OC)cc2NC(=O)c2ccco2)cc1OC`, the max response was 9.25%.

As for `CCCCNc1c(-c2ccc(SC3CCCCC3)cc2)nc2cnccn12`, the Potency was 2.23 µM (active).

For `O=C(O)c1cccc(-c2ccc(/C=N/Nc3ccc([N+](=O)[O-])cc3)o2)c1`, the Potency is 14.6 µM (active).

Consider `CCOC(=O)c1ccc(NC(=S)Nc2cccc(C)n2)cc1`, for which the max response was -9.19%.

For `CSc1nc2ccccc2cc1/C=C(\C#N)c1cccc(C)c1`, the Potency is 12.5 µM (active).

Take `Cn1nnc2c[n+](CC(=O)c3ccc(Cl)cc3)cc(Br)c21`: the Potency was 19.8 µM (active).

Take `N#CC(C#N)=C1C=C2C=C(N3CCOCC3)CCC2CC1` (stereo not drawn): the max response is 51.3%.

Take `COc1ccccc1NS(=O)(=O)c1cc([N+](=O)[O-])ccc1N/N=C/c1c[nH]c2ccccc12`: the Potency was 9.2 µM (active).

On to `O=C(NCc1cc(C(F)(F)F)ccc1Cl)c1cccc2c1C(=O)c1ccc(N3CCC(Cc4ccccc4)CC3)cc1S2(=O)=O`, for which the Potency is 14 µM (active).

Regarding `CC(=O)n1c2ccccc2c2nc3ccccc3nc21`, the Potency was 2.59 µM (active).

On to `COc1ccc(C2C(C#N)=C(N)Oc3cc(N)ccc32)cc1OC` (stereo not drawn), for which the Potency is 9.94 µM (active).

As to `CC(C)CCNC(=O)c1ccc2c(c1)NC(=O)C(CS(=O)(=O)Cc1cccc(Br)c1)N2` (stereo not drawn), the max response is 2.76%.

`CC1=Nc2ccc(C)cc2/C1=C/c1c(N)n2oc(C)cc2nc1=O`: the Potency is 16.4 µM (active).

Consider `Cc1noc(C)c1COc1ccc(C(=O)NNC(=O)c2ccccc2)cc1`, for which the Potency was 5.59 µM (active).

Turning to `CCn1c(=O)c2cc(C(=O)NCCCOC)sc2c2ccccc21`, the Potency is 7.04 µM (active).

For `C=CCSc1nnc(C)c(/C=C/Nc2ccc(Cl)cc2)n1`, the Potency was 20.6 µM (active).

Consider `Cc1sc(-c2cc3c([nH]c2=O)CC(c2ccccc2)CC3=O)nc1-c1ccc(Cl)cc1` (stereo not drawn), for which the Potency is 1.3 µM (active).

`Cc1cccc(C)c1NC(=S)NC(C)CCc1ccccc1` (stereo not drawn): the max response is -1.19%.

With `COc1cccc(Nc2ncccc2C(=O)NCc2ccccc2)c1`, the Potency was 19.8 µM (active).

`COc1ccc2c(c1)/C(=C/c1cc(OC)c(OC)c(OC)c1)C(=O)N2`: the Potency is 3.53 µM (active).

Take `Cc1cc(C(=O)N/N=C/c2ccc3c(c2)OCO3)c2ccccc2n1`: the Potency was 7.9 µM (active).

On to `CCOC1=C/C(=C/c2c(N)n3nc(-c4ccccc4)sc3nc2=O)C=CC1=O`, for which the max response is 19.6%.

The record behind these values is PubChem BioAssay AID651813 (National Center for Advancing Translational Sciences (NCATS), 2012).
